Measured values: PubChem BioAssay (NCI)
Compounds without any hit were thinned out: in the full panel of roughly 83,000, 20% have a hit.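 Single-dose data. Exposure time 48 hours. Values below 10 considered active.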 Values without a mark were called inactive. Activity calls are given as the source filed them.

Experiments:
Assay in all cases: NCI-60 one-dose screen, 48 h (100 = growth as untreated, 0 = no growth, -100 = all killed)
HT29 colon = details: 10 µM unless noted
SNB-75 CNS = details: 10 µM unless noted
SNB-19 CNS = details: 10 µM unless noted
U251 CNS = details: 10 µM unless noted
PC-3 prostate = details: 10 µM unless noted
SK-MEL-5 melanoma = details: 10 µM unless noted
UACC-62 melanoma = details: 10 µM unless noted
LOX IMVI melanoma = details: 10 µM unless noted
SK-MEL-28 melanoma = details: 10 µM
SK-MEL-2 melanoma = details: 10 µM unless noted

Row | Structure (SMILES) | growth (HT29 colon) | growth (SNB-75 CNS) | growth (SNB-19 CNS) | growth (U251 CNS) | growth (PC-3 prostate) | growth (SK-MEL-5 melanoma) | growth (UACC-62 melanoma) | growth (LOX IMVI melanoma) | growth (SK-MEL-28 melanoma) | growth (SK-MEL-2 melanoma)
1 | O=C(Nc1ccc(N2CCNCC2)cc1)c1[nH]ncc1Nc1cc(C2CC2)ncn1 | 49.2% | 31.5% | 65.4% | 68.6% | 30.2% | 52.3% | 50% | 36.1% | 79.5% | 64.5%
2 | O=c1oc2ccc(-c3ccc(F)cc3F)cc2c(=O)n1-c1cccc(C(F)(F)F)c1 | 31.3% | -7.33% (active) | 14.4% | 4.94% (active) | 3.58% (active) | -76.4% (active) | 7.26% (active) | 25.7% | 25% | -15.9% (active)
3 | Nc1nonc1-n1nncc1-c1cccnc1 | 107% | 81.2% | 129% | 101% | 105% | 106% | 112% | 98.3% | 105% | 111%
4 | Cc1[nH]c2ccccc2c(=O)c1CC=C(Cl)Cl | -59.8% (active) | 63.1% | 56.7% | 18.9% | 43.6% | 72.2% | 63.9% | 3.09% (active) | 74.8% | 46.2%
5 | CCOC(=O)c1cc2c(n1Cc1ccccc1OC)-c1oncc1CCC2 | 10.1% | -2.26% (active) | 59.6% | 36.7% | 30.8% | 6.57% (active) | 26.5% | 45.5% | 44.8% | 27.5%
6 | Nc1nc(-c2ccccc2Br)nn1-c1nc2ccccc2s1 | 101% | 96.7% | 97.2% | 107% | 103% | 104% | 96.6% | 106% | 103% | 96.7%
7 | O=C(CSc1nc2ccccc2c(=O)n1-c1ccccc1)Nc1ccc(C(=O)/C=C/c2ccc(Cl)cc2)cc1 | 100% | 114% | 96.1% | 106% | 103% | 103% | 86% | 101% | 106% | 99.9%
8 | O=C(NCCCN1CCC(N2CCCCC2)CC1)C1=Cc2cc(Br)ccc2OC1 | 17.9% | 44.7% | 58.8% | 37% | 17.5% | 68% | 53.6% | 31.3% | 80.9% | 35.5%
9 | O=C(Nc1ccc(C23CC4CC(CC(c5ccccc5)(C4)C2)C3)cc1)c1cccs1 | 53.8% | 98.6% | 91.9% | 69.8% | 60% | 56.1% | 63.8% | 76.5% | 79.5% | 75.6%
10 | Cc1ccc(C(=O)c2oc3ccc4c(C)cc(=O)oc4c3c2C)cc1 | 14.3% | 67.8% | 41.4% | 18.6% | 7.34% (active) | -56.6% (active) | 29.4% | 33.2% | 51.4% | 32.1%
11 | COc1ccc(OC)c(N(CCN2C(=O)c3ccccc3C2=O)C(=O)CCl)c1 | 12.5% | 87.4% | 114% | 60.9% | 31.9% | 94% | 70.5% | -11.8% (active) | 100% | 72.3%
12 | Nc1nc2c(ncn2[C@@H]2O[C@H](CS)[C@@H](O)[C@H]2O)c(=O)[nH]1 | 99.9% | 92.6% | 95.3% | 99.3% | 101% | 97% | 93.6% | 96.9% | 98.6% | 120%
13 | CCCCNc1nc(NC(C)(C)C)nc(NC(C)(C)C)n1 | 15.2% | 59.8% | 63.7% | 38% | 58.6% | 50.7% | 55.3% | 56.8% | 61.4% | 64.1%
14 | Cn1cc(-c2ccc3ncc(-c4ccc(CC(=O)Nc5cc(C(C)(C)C)no5)cc4)nc3c2)cn1 | 51.6% | 43.7% | 62.6% | 40.8% | 49.7% | 28.7% | 42.6% | 45.7% | 53.2% | 38.1%
